The panel holds about 83,000 compounds, 20% with a hit somewhere; the sample as a whole holds those more often.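 A percent growth of 40 corresponds to 60% growth inhibition; 0 means no net growth; -100 means all cells died. Active threshold: below 10.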 A number with no mark means an inactive call. Active and inactive are the calls of the source.
Assays:
Experiment in all cases: NCI-60 one-dose screen, 48 h (100 = growth as untreated, 0 = no growth, -100 = all killed)
Conditions in all cases: 10 µM unless noted
MDA-MB-435 melanoma = system: MDA-MB-435 melanoma
SW-620 colon = system: SW-620 colon
MCF7 breast = system: MCF7 breast
HCT-116 colon = system: HCT-116 colon
HCC-2998 colon = system: HCC-2998 colon
KM12 colon = system: KM12 colon

## O=C1NCc2ccc3c(-c4cccc(Cl)c4)c[nH]c3c21
MDA-MB-435 melanoma
  growth: -26.2% (active)
SW-620 colon
  growth: 20.7%
MCF7 breast
  growth: 17.5%
HCT-116 colon
  growth: 14.2%
HCC-2998 colon
  growth: 25.3%
KM12 colon
  growth: 19.1%

## COCCOC(=O)COc1ccc(OC)cc1
MDA-MB-435 melanoma
  growth: 89.8%
SW-620 colon
  growth: 93.5%
MCF7 breast
  growth: 97.3%
HCT-116 colon
  growth: 106%
HCC-2998 colon
  growth: 111%
KM12 colon
  growth: 100%

## C=C1C(=O)O[C@H]2[C@H]1CC/C(COC(=O)CCCCCCCC(=O)OC/C1=C/CC[C@@]3(C)O[C@H]3[C@H]3OC(=O)C(=C)[C@@H]3CC1)=C\CC[C@@]1(C)O[C@@H]21
MDA-MB-435 melanoma
  growth: 29.9%
SW-620 colon
  growth: 7.61% (active)
MCF7 breast
  growth: 5.35% (active)
HCT-116 colon
  growth: -43.6% (active)
HCC-2998 colon
  growth: 78.6%
KM12 colon
  growth: 46.7%

## COc1ccc(C2N(c3cc(OC)c(OC)c(OC)c3)C(=O)C2(F)F)cc1F (centres undefined)
MDA-MB-435 melanoma
  growth: 12.9%
SW-620 colon
  growth: 21.2%
MCF7 breast
  growth: 15.1%
HCT-116 colon
  growth: 5.76% (active)
HCC-2998 colon
  growth: 84.2%
KM12 colon
  growth: 22.9%

## Cc1c(C(=O)Nc2nc3ccccc3[nH]2)cnn1-c1ccccn1
MDA-MB-435 melanoma
  growth: 108%
SW-620 colon
  growth: 107%
MCF7 breast
  growth: 95.6%
HCT-116 colon
  growth: 97.3%
HCC-2998 colon
  growth: 97.3%
KM12 colon
  growth: 103%

## O=C(Nc1cc(Br)ccn1)c1cc2cc(Nc3nc(-c4ccccc4)nc4ccccc34)ccc2oc1=O
MDA-MB-435 melanoma
  growth: 116%
SW-620 colon
  growth: 104%
MCF7 breast
  growth: 91.1%
HCT-116 colon
  growth: 98.5%
HCC-2998 colon
  growth: 92.7%
KM12 colon
  growth: 102%

## CN1CC=C(c2cc(NC(=O)Nc3ccc(Oc4ccnc(NC(=O)C5CC5)c4)c(F)c3)cc(C(F)(F)F)c2)CC1
MDA-MB-435 melanoma
  growth: -12.4% (active)
SW-620 colon
  growth: -0.0556% (active)
MCF7 breast
  growth: -17.1% (active)
HCT-116 colon
  growth: -10.7% (active)
HCC-2998 colon
  growth: 11.8%
KM12 colon
  growth: -11.2% (active)

## Cc1ccc(C(=O)O)o1
MDA-MB-435 melanoma
  growth: 108%
SW-620 colon
  growth: 107%
MCF7 breast
  growth: 105%
HCT-116 colon
  growth: 96.1%
HCC-2998 colon
  growth: 102%
KM12 colon
  growth: 96.9%

## CCn1cc(C(=O)O)c(=O)c2cc(F)c(N3CCN(CC(=O)Nc4ccc(/C(C)=N/OC)cc4)CC3)cc21
MDA-MB-435 melanoma
  growth: 102%
SW-620 colon
  growth: 110%
MCF7 breast
  growth: 93.8%
HCT-116 colon
  growth: 104%
HCC-2998 colon
  growth: 101%
KM12 colon
  growth: 94.5%

Source: PubChem BioAssay (NCI)
